Assay outcomes as filed in PubChem.
Sampled rows, rich in hits. Any-hit rate of the full collection: about 0.84%.
PPARg SRC-3 ag: promotes SRC-3 coactivator recruitment by human PPARgamma. P37231. biochemical PPARgamma/SRC-3 coactivator recruitment assay. activation, % at 8 µM. hit rate 0.26% among 200,000; in the data active = activation above about 23%
SRC1 TRFRET art: TR-FRET artefact, counter-screen to PPARgamma/SRC-1 agonist assay; TR-FRET ratio at 8 µM; hit rate 0.34% among 99,000; TR-FRET detection artefact counter-screen, emission ratio; hits give high values; in the data active = TR-FRET ratio above about 2300
SRC3 TRFRET art: counter-screen for PPARgamma SRC-3 recruitment agonists: TR-FRET artefact. PPARgamma/SRC-3 format; hits give high values. TR-FRET ratio at 8 µM. hit rate 0.39% among 99,000. AID 1048; in the data active = TR-FRET ratio above about 2000
PPARg SRC-1 ag: agonists of human PPARgamma SRC-1 coactivator recruitment | P37231 | hit rate 0.41% among 200,000 | activation, % at 8 µM | AID 631 | PPARgamma-SRC-1 coactivator recruitment biochemical assay; in the data active = activation above about 19%
TR-FRET SRC-2 ct: flags TR-FRET format artefacts in PPARgamma SRC-2 recruitment agonist screen | TR-FRET artefact counter-screen; hits give high values | TR-FRET ratio at 8 µM | hit rate 0.4% among 200,000; in the data active = TR-FRET ratio above about 2000
PPARg SRC-2 ag: PPARgamma-driven SRC-2 recruitment agonism; P37231; PPARgamma LBD-SRC-2 recruitment, biochemical; activation, % at 8 µM; hit rate 0.34% among 200,000; AID 1032
PPARg SRC2 conf: confirmation of agonists of SRC-2 recruitment by human PPARgamma. shares compounds with PPARg SRC-3 ag. biochemical SRC-2 recruitment by PPARgamma. activation, % at 8 µM. hit rate 52% among 790
PPARg SRC1 conf: confirmation of agonists of SRC-1 recruitment by human PPARgamma; shares compounds with PPARg SRC-3 ag; PPARgamma–SRC-1 coactivator recruitment biochemical assay; activation, % at 8 µM; hit rate 43% among 790; in the data active = activation above about 20%
PPARg SRC3 ag: confirmation of agonists of SRC-3 recruitment by human PPARgamma | shares compounds with PPARg SRC-3 ag | biochemical PPARgamma-SRC-3 coactivator recruitment, agonist mode | activation, % at 8 µM | hit rate 29% among 790 | AID 1301; in the data active = activation above about 24%
Each line names hits and unclear results; the compound was inactive in the other large screens (follow-up assays come after a bar, where shown). Rule as the data show it, unless noted: active = activation above about 22%; inactive = the rest.

CCOC(=O)CSc1nc(N)c(C(=O)Nc2ccc(N(C)C)cc2)s1	PPARg SRC-1 ag 22 (no result: SRC1 TRFRET art, SRC3 TRFRET art) | PPARg SRC2 conf inactive | PPARg SRC1 conf inactive | PPARg SRC3 ag inactive
CCOC(=O)Cc1csc(NC(=O)c2sc3nc4c(C)cc(C)cc4cc3c2N)n1	PPARg SRC-3 ag 27 (no result: SRC1 TRFRET art, SRC3 TRFRET art) | PPARg SRC2 conf inactive | PPARg SRC1 conf inactive | PPARg SRC3 ag inactive
O=c1c2cn[nH]c2[nH]c(=S)n1-c1cccc2ccccc12	SRC1 TRFRET art 2560, SRC3 TRFRET art 2082, TR-FRET SRC-2 ct 2219, PPARg SRC-2 ag 24 | PPARg SRC2 conf 24 | PPARg SRC1 conf inactive | PPARg SRC3 ag inactive
CC1=NOC(=O)/C1=C\c1ccc(-c2ccccc2Br)o1	PPARg SRC-3 ag 51, SRC1 TRFRET art 4294, SRC3 TRFRET art 3608, PPARg SRC-1 ag 82, TR-FRET SRC-2 ct 3893, PPARg SRC-2 ag 118 | PPARg SRC2 conf 79 | PPARg SRC1 conf 61 | PPARg SRC3 ag 58
CC(=O)CSc1ncnc2c1oc1ccccc12	PPARg SRC-3 ag 219, PPARg SRC-1 ag 135, TR-FRET SRC-2 ct 5487, PPARg SRC-2 ag 114 (no result: SRC1 TRFRET art, SRC3 TRFRET art) | PPARg SRC2 conf 65 | PPARg SRC1 conf 43 | PPARg SRC3 ag 44
C=CCOc1ccc(C2C(C(=O)c3ccco3)=C(O)C(=O)N2c2nnc(C)s2)cc1 (centres undefined)	TR-FRET SRC-2 ct 2019, PPARg SRC-2 ag 25.0 | PPARg SRC2 conf 25.8 | PPARg SRC1 conf 24.0 | PPARg SRC3 ag inactive
COC(=O)c1ccccc1NS(=O)(=O)c1ccc(Cl)nc1	none
Cc1ccc(/C=N/NC(=O)c2ccoc2C)s1	none
Oc1c(Br)cc(Br)cc1C=NCc1ccccc1	none
COc1ccc(N2CCN(C(=O)C3(C)CC3(Cl)Cl)CC2)cc1 (centres undefined)	none
CCC(=O)NC(Nc1sc2c(c1C(=O)OC)CCCC2)(C(F)(F)F)C(F)(F)F	none (no result: SRC1 TRFRET art, SRC3 TRFRET art)
CC(C)Cc1c2c([nH]c(=S)c1C#N)CCCC2	none
O=S(=O)(Cc1ccc(Cl)cc1)c1ccccc1-c1nnc(-c2ccccc2)o1	TR-FRET SRC-2 ct 2006, PPARg SRC-2 ag 25.7 (no result: SRC1 TRFRET art, SRC3 TRFRET art) | PPARg SRC2 conf inactive | PPARg SRC1 conf inactive | PPARg SRC3 ag inactive
CS(=O)(=O)c1nc(-c2ccc(Br)cc2)cc(-c2ccccc2)c1C#N	PPARg SRC-3 ag 111, PPARg SRC-1 ag 53, TR-FRET SRC-2 ct 2843 (no result: SRC1 TRFRET art, SRC3 TRFRET art) | PPARg SRC2 conf 66 | PPARg SRC1 conf 49 | PPARg SRC3 ag 39
C(=N\Nc1nc2ccccc2[nH]1)/c1cccs1	PPARg SRC-3 ag 28 (no result: SRC1 TRFRET art, SRC3 TRFRET art) | PPARg SRC2 conf inactive | PPARg SRC1 conf inactive | PPARg SRC3 ag inactive
Cc1cc(C)c(NC(=O)CSc2nc3ccc(NC(=O)CSc4nnnn4Cc4ccccc4)cc3s2)c(C)c1	PPARg SRC-2 ag 23.7 (no result: SRC1 TRFRET art, SRC3 TRFRET art) | PPARg SRC2 conf inactive | PPARg SRC1 conf inactive | PPARg SRC3 ag inactive
CC(C)OC(=O)CCCN1C(=O)c2ccc(N)cc2C1=O	PPARg SRC-2 ag 23.3 (no result: SRC1 TRFRET art, SRC3 TRFRET art) | PPARg SRC2 conf inactive | PPARg SRC1 conf inactive | PPARg SRC3 ag inactive
O=c1[nH][nH]c(-c2ccccc2)c1C=Nc1ccc(OC(F)(F)F)cc1	none
COc1ccc2nc(SCC(=O)Nc3ccc(S(=O)(=O)N4CCCC4)cc3)c(C#N)cc2c1	PPARg SRC-3 ag 83, PPARg SRC-1 ag 86, TR-FRET SRC-2 ct 4855, PPARg SRC-2 ag 78 (no result: SRC1 TRFRET art, SRC3 TRFRET art) | PPARg SRC2 conf 79 | PPARg SRC1 conf 62 | PPARg SRC3 ag 48
N#Cc1c(-c2ccccc2Cl)cc(-c2ccccc2)[nH]c1=S	none
Cn1ccs/c1=N\C(=O)Nc1cccc(Cl)c1	none
